Results from PubChem BioAssay (Tox21).
Records with an inconclusive call do not appear. Activity calls are given as the source filed them. Unless noted, calls come from the whole dose curve; as a rule, active = well fitted curve in the direction sought with a large enough effect in the repeat runs; inconclusive = weak or mixed curves; inactive = no such curve, though single readings can be large; an effect the other way counts as inactive or inconclusive.

Experiments:
[1] = qHTS assay to identify small molecule antagonists of the glucocorticoid receptor (GR) signaling pathway - cell viability counter screen (AID 720693); conditions: GR-bla HeLa viability, CellTiter-Glo luminescence, 18 h, with 5 nM dexamethasone present; series mostly up to 58.5 µM; note: nearly all actives have a fitted effect of over 55% in size
[2] = qHTS assay for identifying genotoxic compounds that show differential cytotoxicity against isogenic chicken DT40 cell lines with known DNA damage response pathways - Rev3 mutant cell line (AID 743014); conditions: chicken DT40 Rev3-/- viability, CellTiter-Glo, 40 h; series mostly up to 68.4 µM; note: nearly all actives have a fitted effect of over 55% in size; note: potency is the fitted concentration of half-maximal effect
[3] = qHTS assay for identifying genotoxic compounds that show differential cytotoxicity against isogenic chicken DT40 cell lines with known DNA damage response pathways - Rad54/Ku70 mutant cell line (AID 743015); conditions: DT40 Rad54/Ku70 mutant viability, CellTiter-Glo, 40 h; series mostly up to 66.8 µM; note: nearly all actives have a fitted effect of over 60% in size; note: potency is the fitted concentration of half-maximal effect
[4] = qHTS assay to identify small molecule antagonists of the androgen receptor (AR) signaling pathway - cell viability counter screen (AID 743033; note: nearly all actives have a fitted effect of over 45% in size); conditions: AR-bla HEK293 viability, CellTiter-Glo luminescence, 16 h; series mostly up to 58.5 µM
[5] = qHTS assay to identify small molecule antagonists of the androgen receptor (AR) signaling pathway using the MDA cell line - cell viability counter screen (AID 743041; note: nearly all actives have a fitted effect of over 45% in size); conditions: MDA-kb2 viability, CellTiter-Fluor, 16 h, cells co-treated with R1881 androgen agonist; series mostly up to 70.3 µM
Outline: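 MDA-kb2 AR-luc cells (MMTV-luciferase, AR/GR responsive) treated with compounds plus R1881 agonist for 16 h at 37C. CellTiter-Fluor added at 15.5 h; fluorescence read after 30 min in the same wells.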

[6] = molecular target: Androgen receptor (Homo sapiens) (UniProt P10275); experiment: qHTS assay to identify small molecule antagonists of the androgen receptor (AR) signaling pathway (AID 743035; active = well fitted inhibition curve with a large enough effect in the signal ratio in the repeat runs, not every such curve was filed as active; the % refers to the signal ratio); conditions: HEK293 AR-UAS-bla, R1881-stimulated, beta-lactamase FRET, 16 h; series mostly up to 58.5 µM
Outline: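 Antagonism is scored as loss of R1881-driven beta-lactamase reporter expression in HEK293 cells carrying the reporter under a UAS element, after 16 h co-treatment at 37C and a 2 h room-temperature FRET substrate read.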

[7] = molecular target: Androgen receptor (Homo sapiens) (UniProt P10275); experiment: qHTS assay to identify small molecule agonists of the androgen receptor (AR) signaling pathway using the MDA cell line (AID 743040; note: nearly all actives have a fitted effect of over 20% in size; note: potency is the fitted concentration of half-maximal effect); conditions: MDA-kb2 AR-luc cells, MMTV luciferase, 16 h; series mostly up to 70.3 µM
Outline: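 MDA-kb2 breast carcinoma cells carrying MMTV-luciferase (responsive to AR and GR), plated 5 h then treated 16 h with compounds at 37C, 0% CO2. Read-out was ONE-Glo luminescence after 30 min at room temperature.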

[8] = molecular target: Androgen receptor (Homo sapiens) (UniProt P10275); experiment: qHTS assay to identify small molecule antagonists of the androgen receptor (AR) signaling pathway using the MDA cell line (AID 743042; note: nearly all actives have a fitted effect of over 55% in size); conditions: MDA-kb2 AR-luc, MMTV luciferase, R1881 antagonist, 16 h; series mostly up to 70.3 µM
Outline: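 MDA-kb2 breast carcinoma cells carrying MMTV-luciferase (AR/GR responsive) were co-treated with compounds and the agonist R1881 for 16 h at 37C. Inhibition read as ONE-Glo luminescence; CellTiter-Fluor fluorescence measured in parallel for cytotoxicity.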

[9] = qHTS assay for identifying genotoxic compounds that show differential cytotoxicity against isogenic chicken DT40 cell lines with known DNA damage response pathways - wild type cell line (AID 743012); conditions: DT40 wild type chicken cells viability, CellTiter-Glo, 40 h; series mostly up to 68.4 µM; note: nearly all actives have a fitted effect of over 60% in size
Outline: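 Cells (DT40 wild type, 300/well) are treated with DMSO-dissolved compounds after a ~0.5 h pre-incubation and kept 40 h at 37 C/5% CO2. Viability is then measured by CellTiter-Glo luminescence following 30 min at room temperature.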

[10] = molecular target: Androgen receptor (Homo sapiens) (UniProt P10275); experiment: qHTS assay to identify small molecule agonists of the androgen receptor (AR) signaling pathway (AID 743036; active = well fitted activation curve with a large enough effect in the signal ratio in the repeat runs, with a control signal flat, not every such curve was filed as active; the % refers to the signal ratio); conditions: HEK293 AR-UAS-bla GripTite, beta-lactamase FRET ratio, 16 h; series mostly up to 62.4 µM
Outline: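 HEK293 cells stably carrying a UAS-driven beta-lactamase reporter (GeneBLAzer AR-UAS-bla-GripTite) were plated at 2,000 cells/well, rested 4 h at 37C, then exposed to compounds in DMSO for 16 h. LiveBLAzer B/G FRET substrate was added for 2 h at room temperature; fluorescence read.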
% is set by controls: 0 for no effect and ±100 for the full control effect.

Chain of Androgen receptor (Homo sapiens) (P10275 whole entry, looked up): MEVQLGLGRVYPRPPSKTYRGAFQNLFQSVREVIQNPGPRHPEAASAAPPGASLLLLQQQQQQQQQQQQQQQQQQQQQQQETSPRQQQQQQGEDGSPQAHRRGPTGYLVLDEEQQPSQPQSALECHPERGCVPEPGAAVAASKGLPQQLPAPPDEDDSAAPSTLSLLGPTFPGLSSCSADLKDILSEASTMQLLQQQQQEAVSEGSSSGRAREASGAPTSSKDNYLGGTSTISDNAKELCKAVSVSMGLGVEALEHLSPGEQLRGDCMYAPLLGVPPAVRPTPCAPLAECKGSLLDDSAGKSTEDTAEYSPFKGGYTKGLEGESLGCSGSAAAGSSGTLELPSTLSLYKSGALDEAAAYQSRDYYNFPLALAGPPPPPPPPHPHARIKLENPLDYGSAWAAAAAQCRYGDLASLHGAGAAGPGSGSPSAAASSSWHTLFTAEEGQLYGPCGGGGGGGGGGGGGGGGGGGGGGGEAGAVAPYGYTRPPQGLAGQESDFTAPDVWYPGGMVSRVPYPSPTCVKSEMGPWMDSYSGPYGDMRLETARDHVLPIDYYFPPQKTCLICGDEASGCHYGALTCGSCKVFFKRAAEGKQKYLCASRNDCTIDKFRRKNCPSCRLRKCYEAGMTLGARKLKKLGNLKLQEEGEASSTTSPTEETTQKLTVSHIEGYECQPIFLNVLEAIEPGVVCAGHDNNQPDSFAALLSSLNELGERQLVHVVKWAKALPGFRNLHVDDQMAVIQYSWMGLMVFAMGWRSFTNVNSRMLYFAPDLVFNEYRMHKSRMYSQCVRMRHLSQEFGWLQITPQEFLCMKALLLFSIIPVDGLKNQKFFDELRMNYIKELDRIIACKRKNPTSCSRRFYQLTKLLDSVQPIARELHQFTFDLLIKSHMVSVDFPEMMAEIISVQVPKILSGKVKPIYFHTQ

CCCCc1ccc(N)cc1
inactive: outcome [1] | Potency [2] | Potency [3] | outcome [4] | Potency [5]

CCCCNc1ccccc1
inactive: outcome [1] | Potency [2] | outcome [4] | Potency [6] | Potency [7] | Potency [5] | outcome [8]

CNc1ncnc2nc[nH]c12
inactive: outcome [1] | Potency [9] | outcome [4] | Potency [5]

CCC(C)OC(=O)N1CCCCC1CCO (stereo unspecified)
inactive: outcome [1] | Potency [2] | Potency [3] | outcome [4] | Potency [5]

CSc1ccc(C=O)cc1
inactive: outcome [1] | Potency [9] | outcome [4] | Potency [5]

CC(C)(C)N(CCO)CCO
inactive: outcome [1] | Potency [2] | Potency [3] | outcome [4] | Potency [5]

C(=C(c1ccccc1)c1ccccc1)c1ccccc1
inactive: outcome [1] | Potency [9] | outcome [4] | Potency [5]

CCOC(=O)Nc1ccc2c(c1)N(C(=O)CCN1CCOCC1)c1ccccc1S2
inactive: outcome [1] | Potency [2] | Potency [3] | outcome [4] | Potency [6] | outcome [10] | Potency [5] | outcome [8]
active: Potency [7] 12.7 µM

O=C(O)c1ccccc1-c1ccc(C(F)(F)F)cc1
inactive: outcome [1] | Potency [2] | Potency [3] | outcome [4] | Potency [5]

CCCCCCCCCCCCCCC
inactive: outcome [1] | Potency [2] | Potency [3] | outcome [4] | Potency [5]

CC(CCO)CCCC(C)(C)O (stereo unspecified)
inactive: outcome [1] | Potency [5]
active: Potency [2] 48.6 µM

CC1=CC(=O)CCC1
inactive: outcome [1] | Potency [2] | Potency [3] | outcome [4] | Potency [5]

CSc1nc(NC2CC2)nc(NC(C)(C)C)n1
active: Potency [2] 54.5 µM | Potency [3] 54.5 µM
inactive: outcome [1] | outcome [4] | Potency [5]

CC1=CC(C)C(C=O)C(C)C1 (stereo unspecified)
inactive: outcome [1] | Potency [9] | outcome [4] | Potency [5]

NS(=O)(=O)c1cc2c(cc1C(F)(F)F)NC(Cc1ccccc1)NS2(=O)=O (stereo unspecified)
inactive: outcome [1] | Potency [2] | Potency [3] | outcome [4] | Potency [6] | outcome [10] | Potency [7] | Potency [5] | outcome [8]

Cc1nc(-c2ccc(OCC(C)C)c(C#N)c2)sc1C(=O)O
active: Potency [7] 1.19 µM
inactive: outcome [1] | Potency [9] | outcome [4] | Potency [5] | outcome [8]

CN(C)C(=O)Nc1ccccc1
inactive: outcome [1] | Potency [9] | outcome [4] | Potency [5]

CN(C)CCn1nnnc1SCC1=C(C(=O)O)N2C(=O)[C@@H](NC(=O)Cc3csc(N)n3)[C@H]2SC1
inactive: outcome [1] | Potency [2] | Potency [3] | outcome [4] | Potency [6] | outcome [10] | Potency [7] | Potency [5] | outcome [8]

CC/C=C\CCCCO
inactive: outcome [1] | Potency [9] | outcome [4] | Potency [5]

N#CC1(O)CCCCC1
inactive: outcome [1] | Potency [2] | Potency [3] | outcome [4] | Potency [5]

COc1nc(C)nc(N)n1
inactive: outcome [1] | Potency [2] | Potency [3] | outcome [4] | Potency [5]

OCC(CO)(CO)COCC(CO)(CO)CO
inactive: outcome [1] | Potency [2] | Potency [3] | outcome [4] | Potency [5]

CCOC(=O)Cn1c(=O)sc2cccc(Cl)c21
inactive: outcome [1] | Potency [3] | outcome [4] | Potency [5]

Cc1ccccc1Br
inactive: Potency [9] | Potency [2] | Potency [3] | outcome [4] | Potency [5]

Cc1ccc(Nc2ccc(O)c3c2C(=O)c2ccccc2C3=O)cc1
inactive: Potency [9] | Potency [2] | Potency [3] | outcome [4] | Potency [5]

C=CCOc1nc(OCC=C)nc(OCC=C)n1
inactive: outcome [1] | outcome [4]

CC(C)(O)Cc1ccccc1
inactive: Potency [9] | Potency [2] | Potency [3] | outcome [4] | Potency [5]

CCCOc1ccccc1-c1nc2n[nH]nc2c(=O)[nH]1
inactive: outcome [1] | outcome [4] | Potency [5]

Cc1onc(-c2ccccc2)c1-c1ccc(S(N)(=O)=O)cc1
inactive: outcome [1] | outcome [4] | Potency [5]

FC(F)(F)C(F)(F)C(F)(F)C(F)(F)C(F)(F)C(F)(F)C(F)(F)C(F)(F)C(F)(F)C(F)(F)F
inactive: viability change, negative = cytotoxic [1] -1.03% [at 7.04 µM] | activity change, negative = cytotoxicity [4] 0.133% [at 7.04 µM] | viability change, negative = cytotoxic [5] 6.81% [at 8.47 µM]

CC(C)c1cccc(O)c1
inactive: outcome [1] | Potency [3] | outcome [4] | Potency [5]

O=C1OC(=O)c2cc([N+](=O)[O-])ccc21
inactive: Potency [9] | Potency [2] | Potency [3] | outcome [4] | Potency [5]

CCC(C(=O)NC(N)=O)c1ccccc1 (stereo unspecified)
inactive: Potency [9] | Potency [2] | Potency [3] | outcome [4] | Potency [5]

CCCCCCOC(=O)CC(CC(=O)OCCCCCC)(OC(=O)CCC)C(=O)OCCCCCC
inactive: Potency [9] | Potency [2] | Potency [3] | outcome [4] | outcome [10] | Potency [7] | Potency [5] | outcome [8]

Nc1ccn(C2CO[C@H](CO)O2)c(=O)n1 (stereo partly specified)
inactive: outcome [1] | outcome [4] | Potency [5]

CCCC(C)CO (stereo unspecified)
inactive: outcome [1] | Potency [3] | outcome [4] | Potency [6] | outcome [10] | Potency [5] | outcome [8]

CCCCCCOC(=O)c1ccccc1O
inactive: outcome [1] | Potency [3] | outcome [4] | Potency [6] | Potency [7] | Potency [5] | outcome [8]

CCC(=O)/C=C/c1ccc(OC)cc1
inactive: outcome [1] | outcome [4] | Potency [5]
active: Potency [3] 54.5 µM

CC(=O)N[C@@H](CCC(N)=O)C(=O)O
inactive: outcome [1] | Potency [3] | outcome [4] | Potency [5]

CCn1cc(C(=O)O)c(=O)c2cc(F)c(N3CCN(C)CC3)cc21
inactive: outcome [1] | outcome [4] | Potency [5]

C#CC(C)(O)CC(C)C (stereo unspecified)
inactive: outcome [1] | Potency [3] | outcome [4] | Potency [5]

O=Cc1ccccc1[N+](=O)[O-]
inactive: outcome [1] | outcome [4] | Potency [5]

COC(=O)[C@H]1[C@H]2C[C@@H]3c4[nH]c5cc(OC)ccc5c4CCN3C[C@H]2C[C@@H](OC(=O)COc2ccc(OC)cc2)[C@@H]1OC
inactive: outcome [1] | Potency [5]
active: Potency [3] 18.8 µM

C=CCSCC1Nc2cc(Cl)c(S(N)(=O)=O)cc2S(=O)(=O)N1 (stereo unspecified)
inactive: outcome [1] | Potency [3] | outcome [4] | Potency [5]

COc1cc(C(=O)N2CCOCC2)cc(OC)c1OC
inactive: Potency [9] | Potency [2] | Potency [3] | outcome [4] | Potency [5]
